# PubChem BioAssay AID434958 (Southern Research Specialized Biocontainment Screening …, 2010)
# In all, about 1,200 compounds went through this assay and about 400 (33%) were called active. The rule behind the calls is not given here. The list is a sample of the results. Measured potencies and affinities stand elsewhere.
# Assay: mammalian cell cytotoxicity, dose response, cytotoxicity control (AID 434958);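 note: cells exposed to compound for 72 hours before readout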
# Conditions: cytotoxicity counter-screen; series mostly up to 40 µM
row,SMILES,outcome
1,O=C(CNC(=O)c1ccc(Br)cc1)NCC(=O)OCc1ccc(Cl)cc1,inactive
2,O=C(CSC1CS(=O)(=O)c2cc([N+](=O)[O-])ccc21)NNC(=O)c1ccccc1 (stereo not given),inactive
3,O=C1O/C(=C/c2ccccc2)N=C1c1ccccc1,inactive
4,NNC(=S)Nc1ccc(C(F)(F)F)cc1Cl,inactive
5,CCCOc1ccc(C2Nc3cccc4cccc(c34)N2)cc1,inactive
6,Cc1cccc(NC(=O)c2cc3ccccc3c(=O)o2)n1,inactive
7,O=C(CCSc1nnc(-c2ccncc2)o1)Nc1ccccc1Cl,inactive
8,COc1cccc(/C=N/Nc2nc(N3CCCC3)nc(N3CCCC3)n2)c1O,inactive
9,O=C(CSc1ncn[nH]1)Nc1cccc2ccccc12,inactive
10,COc1cccc(/C=N/NC(N)=S)c1OS(=O)(=O)c1ccccc1,inactive
11,COC(=O)c1ccccc1NC(=O)CSCC(=O)Nc1ccc(F)cc1,inactive
12,COc1ccccc1/C=N/NC(=S)Nc1cccnc1,inactive
13,Cc1ccc(N=Cc2c(O)ccc3ccccc23)cc1F,inactive
14,CONC(=O)c1cc(OCC(F)(F)F)ccc1OCC(F)(F)F,inactive
15,COC(=O)c1cccc(NC(=S)NCCC2=CCCCC2)c1,inactive
16,O=C(NCC1COc2ccccc2O1)C1CCC(CNc2c(N3CCCCC3)c(=O)c2=O)CC1 (stereo not given),inactive
17,Cc1ccc(-n2ncc(-c3nnc(SCC(=O)NC4CCCC4)o3)c2N)cc1C,inactive
18,COc1cc(C(F)(F)F)nc2ccc(C#CCOC(=O)Nc3ccccc3)cc12,inactive
19,O=C(CN1CCC(O)(c2ccc3c(c2)OCO3)CC1)OC1CCCCC1,inactive
20,COc1ccc(C(=O)Nc2nc3ccc(OC)cc3s2)cc1,inactive
21,COc1ccc2nc(NC(=O)c3ccc(Br)s3)sc2c1,inactive
22,O=C(COC(=O)c1ccc([N+](=O)[O-])s1)NCc1ccc(F)cc1,inactive
23,CCOc1ccc(NC(=S)Nc2cccnc2)cc1,inactive

row,SMILES,outcome
1,Cc1c(C(=O)Nc2cccnc2)oc2ccc(Br)cc12,inactive
2,COc1cc(NC(=O)C2CCCCC2)c(OC)cc1NC(=O)CN1CCCCC1,inactive
3,Cc1ccc(S(=O)(=O)NCCCCCC(=O)Nc2nccs2)cc1,inactive
4,Cc1nnc(SCc2ccc(C(=O)Nc3cc(Cl)ccc3C)cc2)s1,inactive
5,CCc1ccc2nc(/N=C(\N)NC(=O)c3ccccc3)nc(C)c2c1,inactive
6,COc1ccc(C(=O)Nc2ccc(C(=O)OCC(=O)c3ccccc3)cc2)cc1,inactive
7,O=S1(=O)CCO[C@H]2Cc3ccccc3[C@H]2N1Cc1ccc(Cl)cc1,inactive
8,Cc1ccc(SCCNC(=O)c2ccc(C)c([N+](=O)[O-])c2)cc1,inactive
9,Cc1ccc(NC(=O)O/N=C/c2c(C)nn(C(C)(C)C)c2C)cc1Cl,inactive
10,COc1ccc(-c2csc(NC(=O)c3c(C)noc3C)n2)cc1,inactive
11,O=C1CCNc2c(Cl)cccc21,inactive
12,Cc1ccc(NC(=O)CSc2nnc([C@@H]3CCCN3C(=O)OC(C)(C)C)o2)c(C)c1,inactive
13,CCCCCNCc1cccc(Br)c1,inactive
14,O=C1C2CCN(CC2)C1Cc1ccc(OCCOc2ccccc2)cc1 (stereo not given),inactive
15,Nc1ccc(C(=O)O)c(O)c1,inactive
16,COc1ccc(C(=O)NC(=S)Nc2ccc(S(=O)(=O)Nc3cc(C)on3)cc2)cc1OC,inactive
17,Cc1nn(C)c(C(=O)NC(=S)Nc2ccccc2Br)c1Cl,inactive
18,Cc1cc(C(=O)Nc2nnc(-c3ccccc3)s2)no1,inactive
19,O=C(Nc1ccc(F)cc1)c1sc2cc(C(F)(F)F)cnc2c1-c1cccs1,inactive
20,CCOc1ccc(-c2nnc(-c3cccs3)o2)cc1OCC,inactive
21,CC(=O)c1c(C)[nH]c(C(=O)OCC(=O)Nc2nnc(-c3ccccc3)o2)c1C,inactive
22,Cc1ccc(NC(=O)CCS(=O)(=O)c2cccc3nonc23)cc1,inactive
23,O=C(OCC(=O)c1ccc[nH]1)C1=COCCO1,inactive

row,SMILES,outcome
1,COc1ccc(C(=O)n2c(SC)nc3cc4c(cc32)OCCO4)cc1,inactive
2,Cc1ccc(OC(=O)COc2ccccc2)c(-n2nc3ccccc3n2)c1,inactive
3,N#Cc1c(SCC(=O)O)nc(N2CCCCC2)c2c1CCCC2,inactive
4,Cc1cccc(C)c1OCC(=O)NNC(=O)CNC(=O)c1ccc(OC(F)F)cc1,inactive
5,CCn1c(SCc2nc(-c3cccs3)no2)nnc1-c1c[nH]c2ccccc12,inactive
6,C=C(C)COc1ccc(-c2nc(N)ncc2Oc2ccc(OC)cc2)c(O)c1,inactive
7,COc1cccc(CNC(=O)C(Cc2ccccc2)n2cccc2)c1 (stereo not given),inactive
8,CC(=O)C1=C(C)NC(SCC(=O)c2ccccc2)=C(C#N)C1CC(C)C (stereo not given),inactive
9,Nc1nc2ccccc2n1C(=O)c1cccs1,inactive
10,COCCNC(=O)COc1ccc(Oc2ccccc2)cc1,inactive
11,O=C(COc1ccccc1)NNC(=O)c1cc2ccccc2oc1=O,inactive
12,O=C1Nc2c(ccc(Cl)c2Cl)C(=O)C1(F)c1ccccc1 (stereo not given),inactive
13,CCOC(=O)c1cnn(-c2ncnc3sc4c(c23)CCC4)c1N,inactive
14,Cc1cc(C(=O)Nc2ccc(Br)cc2F)n(-c2ccccc2)n1,inactive
15,Cc1cc(=O)n2c(-c3ccccc3C)n[nH]c2n1,inactive
16,Cc1ccc(NC(=O)/C=C\C(=O)O)c([N+](=O)[O-])c1,inactive
17,CC(=O)Nc1ccc(S(=O)(=O)Nc2cccc3cccnc23)cc1,inactive
18,Cc1ccc(C)c(SCC(=O)OCC(=O)N2CC(C)OC(C)C2)c1 (stereo not given),inactive
19,COc1ccccc1CNC(=O)COC(=O)C1=COCCO1,inactive
20,O=C(CC1SC(=O)NC1=O)Oc1ccc(/C=N/NC(=O)c2ccccc2O)cc1 (stereo not given),inactive
21,Cc1oc(C(C)(C)C)cc1C(=O)Nc1ccc2c(c1)OCCO2,inactive
22,CCOC(=O)c1ccc(NC(=O)Cc2coc3cc4c(cc23)CCC4)cc1,inactive
23,COc1ccc2[nH]c3c(c2c1)CCN=C3C,inactive

row,SMILES,outcome
1,O=C(COC(=O)C1CC1)c1c[nH]c2ccccc12,inactive
2,C=CCN(C(=O)CN1CCOCC1)c1nc(C)c(-c2ccccc2)s1,inactive
3,N#CCOC(=O)/C=C/c1ccc2c(c1)OCO2,inactive
4,CCc1cc2c(-c3ccccc3)cc(=O)oc2cc1OC(C)C(C)=O (stereo not given),inactive
5,COc1ccc(NC(=O)c2cc(Br)ccc2Cl)c(OC)c1,inactive
6,COc1cc(NC(=O)c2cccc(Cl)c2)c(OC)cc1NC(=O)CN1CCCCC1,inactive
7,Cc1cccc(NC(=S)NC2CC3C=CC2C3)c1 (stereo not given),inactive
8,CCSc1nnc(NC(=O)Cn2cnc3ccccc3c2=O)s1,inactive
9,CCC(C(=O)NC1C(=O)N2C(C(=O)O)=C(CSc3nnc(C)s3)CSC12)c1ccccc1 (stereo not given),inactive
10,Cc1ccc(-n2nnnc2Sc2nc([N+](=O)[O-])nn2C)c(C)c1,inactive
11,Cn1nnnc1SCC(=O)Nc1ccccc1[N+](=O)[O-],inactive
12,O=C(Nc1ccccc1)Nc1csc2ccccc12,inactive
13,O=C(NC1CCCCC1)C1CCN(c2nccs2)CC1,inactive
14,O=C(NC1c2ccccc2-c2ccccc21)c1ccco1,inactive
15,Cc1ccc(/C=N/NC(=O)c2cccs2)s1,inactive
16,C/C(=N/NC(=O)c1cccs1)c1ccc(NC(=O)COc2ccc(Cl)cc2)cc1,inactive
17,CCOc1ccc2nc(NC(=O)c3cnccn3)sc2c1,inactive
18,Cc1cc(C)c(-c2c(O)c3ccccc3n(C)c2=O)c(C)c1,inactive
19,Cc1cc(Br)ccc1NC(=O)CN1C(=O)C2CC=CCC2C1=O (stereo not given),inactive
20,COc1cc(OC)cc(-c2c(C#Cc3ccsc3)c3cc(-c4ccc(OC)nc4)ccc3n2C)c1,inactive
21,CCOc1cccc(=O)c2c(C)n(Cc3ccccc3)c(C)c12,inactive
22,CCOc1cc(N2CCOCC2)c(OCC)cc1NC(=O)c1cc(C)cc(C)c1,inactive
23,Cn1c(=O)[nH]c(=O)c2c1nc(Br)n2CCC(=O)c1ccccc1,inactive

row,SMILES,outcome
1,C=CCSc1nnc2c(n1)OC(c1c(C)[nH]n(-c3ccccc3)c1=O)Nc1ccccc1-2 (stereo not given),inactive
2,CCCCCc1ccc(-c2ccc(/C=C/C(N)=O)cc2)nc1,inactive
3,CN1c2ccccc2C(=O)NC1c1ccc([N+](=O)[O-])s1 (stereo not given),inactive
4,Cc1cccc(Cl)c1NC(=S)NN,inactive
5,CCOC(=O)c1sc(NC(=O)Cn2nnc3sc4c(c3c2=O)CCC(C(C)(C)C)C4)nc1C (stereo not given),inactive
6,CC1CCCN(C(=O)C2CCN(c3ncnc4c3nc3n4CCCCC3)CC2)C1 (stereo not given),inactive
7,CCOC(=O)NC1c2ccccc2Oc2ccccc21,inactive
8,O=C(NNC(=O)c1ccc(Oc2cc(Cl)cc(Cl)c2)o1)c1ccccc1,inactive
9,CC(=O)c1ccccc1OCCOc1ncnc2sccc12,inactive
10,COc1ccc([N+](=O)[O-])cc1NS(=O)(=O)c1ccc(C(=O)N2CCCC2)cc1,inactive
11,O=C(Cc1ccccc1)NC(=S)Nc1ccc(N2CCCCC2)cc1,inactive
12,CC(=O)c1ccc(NC(=S)Nc2ccc(N3CCOCC3)cc2)cc1,inactive
13,Cc1ccc(CNC(=O)c2cn(C)c3ccc(S(=O)(=O)N4CCOCC4)cc3c2=O)cc1,inactive
14,Cc1cccc2nc(COc3ccc4ccccc4c3Br)cn12,inactive
15,COC(=O)C1=C(C)NC(=O)/C1=C\c1cc(C)n(-c2cc(C)cc(C)c2)c1C,inactive
16,CCOC(=O)CNC(=O)c1cccnc1Oc1ccc(Cl)cc1,inactive
17,COc1ccccc1NS(=O)(=O)c1cccc(N2CC(O)=C(c3ccccc3)C2=N)c1,inactive
18,O=C(CCN1C(=O)c2ccccc2S1(=O)=O)Nc1ccc(Cl)cc1,inactive
19,CCC(=O)NC(=S)Nc1ccc(NC(=O)c2ccccc2[N+](=O)[O-])cc1,inactive
20,CC(/C=N/NC(=O)c1cc(-c2cccs2)[nH]n1)=C\c1ccccc1,inactive
21,Cc1ccc(C)c(SCc2noc(C(=O)NCC3CCCO3)c2C(=O)O)c1 (stereo not given),inactive
22,COC(=O)c1ccc(/C=N/Nc2nc(-c3ccc(C)cc3)cs2)cc1,inactive
23,O=C(O)Cc1csc(Nc2cccc(Cl)c2)n1,inactive
